Laboratory results reported in paper PMC10726135, “HNF4α isoforms regulate the circadian balance between carbohydrate and lipid metabolism in the liver”.
The full ranking holds about 18,000 sequences; the median of “log2 normalized intensity” is about 0.36, and the highest 2% start at about 7.3. The sample holds the highest values, similar sequences and a random draw of the others, so the mix is not that of the screen.

The sequences below were run against T1, HNF4alpha8 (COS-7 nuclear extract) (Homo sapiens, UniProt P41235-5 1-452) (assay: protein-binding microarray; COS-7 nuclear extract on double-stranded Agilent 4x180k PBM; binding buffer, salt, pH and temperature not given in the material; high values mean tight binding). Details: chain copies: 2; label: 3' end of strand 1 on the slide; dsDNA, one strand shown.
T1 sequence: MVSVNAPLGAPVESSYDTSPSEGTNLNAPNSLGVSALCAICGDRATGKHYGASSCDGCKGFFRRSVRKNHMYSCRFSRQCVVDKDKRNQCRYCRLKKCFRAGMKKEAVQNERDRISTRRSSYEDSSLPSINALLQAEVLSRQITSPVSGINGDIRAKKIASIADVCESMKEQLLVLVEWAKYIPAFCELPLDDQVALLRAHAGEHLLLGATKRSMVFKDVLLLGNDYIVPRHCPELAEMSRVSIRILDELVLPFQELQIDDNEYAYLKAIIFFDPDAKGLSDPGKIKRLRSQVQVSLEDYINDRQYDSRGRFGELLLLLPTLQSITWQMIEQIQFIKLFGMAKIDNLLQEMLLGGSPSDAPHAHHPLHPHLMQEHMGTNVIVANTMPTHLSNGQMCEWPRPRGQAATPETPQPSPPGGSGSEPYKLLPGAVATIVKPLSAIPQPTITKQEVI
Summary of the method: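 Binding signal was defined as the normalized, background-corrected gProcessedSignal reported by Agilent software. It came from nuclear extracts of COS-7 cells transiently transfected with a human HNF4α isoform expression vector, applied to a custom Agilent SurePrint G3 4x180k array. That array held ~44,000 test sequences in quadruplicate as double-stranded ~60-nt oligonucleotides, and bound HNF4α was imaged at 2-µm resolution on an Agilent G2565CA scanner.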

Sequence | binding signal [log2 normalized intensity]
AGCAATGTTTCTTGTCCAGGGACTTTGAACGCCTAGGGAGATTAGAGTATCGGTCGA | 6.55
ATCTCATCCTGTGACCAAGAATGTCTAACCGCCTAGGGAGATTAGAGTATCGGTCGA | -0.428
TTTGAACACCTCTTCTTTCTTCTCTGGTACGCCTAGGGAGATTAGAGTATCGGTCGA | 1.8
GAACTCTGACCTTTGCCCCCAGCCTCTCACGCCTAGGGAGATTAGAGTATCGGTCGA | 9.22
CTGTTTGACCAAAGCTACTCATCATGAACTGCCTAGGGAGATTAGAGTATCGGTCGA | 0.948
GTAACCTTTGCCCCCCAAGTTGAAGCCATCGCCTAGGGAGATTAGAGTATCGGTCGA | 5.74
ACGACCTTTGGACTTGAATTATCCTTATGGGCCTAGGGAGATTAGAGTATCGGTCGA | 6.99
TATACATTTTCCCACTTGTATGTCCAAGGGGCCTAGGGAGATTAGAGTATCGGTCGA | 1.25
AAATCCCCGCCTTTGACACAGGCGACCTTCGCCTAGGGAGATTAGAGTATCGGTCGA | 4.58
CACAAAAAGGCTGTCACACTTGCCCTTTGCGCCTAGGGAGATTAGAGTATCGGTCGA | 5.42
CCTCCAGCTACTCACTCTTCCCAAATAGGTGCCTAGGGAGATTAGAGTATCGGTCGA | -0.273
CCTTGCCACCCACACTGCAGCAAAACTTTAGCCTAGGGAGATTAGAGTATCGGTCGA | -0.731
GATAAAGCAGGTTGTACCTTGACCCAAGAAGCCTAGGGAGATTAGAGTATCGGTCGA | 5.6
AAGAGACTTTGCCCTTTTTTTCTCTCCCCTGCCTAGGGAGATTAGAGTATCGGTCGA | 3.92
CTAGTTAAGTCACTGGGCTGATGACCTTTGGCCTAGGGAGATTAGAGTATCGGTCGA | 6.81
CAGAGGACAGGTTTCCTGAGTTACAGATAAGCCTAGGGAGATTAGAGTATCGGTCGA | -0.778
GCTAAGAGACAGCTCCACAGCTGGACTTTGGCCTAGGGAGATTAGAGTATCGGTCGA | 5.9
TTACTCATGTGGTCCTAAGACTAACCTTTGGCCTAGGGAGATTAGAGTATCGGTCGA | 4.06
GGAGTGACCCTGGGAGCAAAGGTCAAGAGTGCCTAGGGAGATTAGAGTATCGGTCGA | 7.55
GTGACCTTTGACCTCTGGCCTTTGCAGTTAGCCTAGGGAGATTAGAGTATCGGTCGA | 8.79
GGGGTCAAAGTCCCCTGAGCTTGAGTCCATGCCTAGGGAGATTAGAGTATCGGTCGA | 6
GGCTGATGACCTTTGACTGAGATGGGAGCAGCCTAGGGAGATTAGAGTATCGGTCGA | 4.58

Sequence | binding signal [log2 normalized intensity]
GAATGACTTTGGGGAAATGACCTTTGTCCAGCCTAGGGAGATTAGAGTATCGGTCGA | 9.48
TTGATCCAGGATCCTTCTTGACCAGGCAAGGCCTAGGGAGATTAGAGTATCGGTCGA | 0.747
GGAGCAGAGCGATCAAAGGTCACAGAGACCGCCTAGGGAGATTAGAGTATCGGTCGA | 6.2
AGCATGGAGAAAATTCTGGACCTTCTTATCGCCTAGGGAGATTAGAGTATCGGTCGA | 1.59
CCAAAGTCCAAAGTCCAGTCTTATCTGAGAGCCTAGGGAGATTAGAGTATCGGTCGA | 7.93
GAGGTGTCAGCCACCCCTCCTCCTGGGGGCGCCTAGGGAGATTAGAGTATCGGTCGA | 2.93
GAAAAGGCCTGACCTTTGCCCTCTGGCCCTGCCTAGGGAGATTAGAGTATCGGTCGA | 9.29
CCTATGGTCTGTTCACTTGCCAAGCCTAGTGCCTAGGGAGATTAGAGTATCGGTCGA | -0.838
GTCTCTCAGGCACAGCTCGACCTTTGACCTGCCTAGGGAGATTAGAGTATCGGTCGA | 10
TGGGTTCAAAGGTCAGAAAAAGCTGACGCCGCCTAGGGAGATTAGAGTATCGGTCGA | 7.25
CTACAGGGTATGAATTTAACCTTTGCTCTCGCCTAGGGAGATTAGAGTATCGGTCGA | 7.57
GGTGAAATAGCTGAACTATTTAAGGCCTTTGCCTAGGGAGATTAGAGTATCGGTCGA | 0.507
GCCTCTCTGTGCTGGAACTTGCTTCCTTATGCCTAGGGAGATTAGAGTATCGGTCGA | 1.37
CACAAATTGGAGAGCATCTTGGACTTGGGAGCCTAGGGAGATTAGAGTATCGGTCGA | 3.16
GAAACTTATTGTGAACTGGAGCAAAGGTCAGCCTAGGGAGATTAGAGTATCGGTCGA | 5.97
CTCCTGTTTGTATTCCTTGTCCTTGACCCTGCCTAGGGAGATTAGAGTATCGGTCGA | 4.96
ATGGTGTTTGCTTTGTGAAGGCTTATCTGCGCCTAGGGAGATTAGAGTATCGGTCGA | 0.591
AGTATTACCATGTCCTGTGATTAAGGTCAAGCCTAGGGAGATTAGAGTATCGGTCGA | 2.96
GACCTCATGTAGTCACATACCTATGCAAACGCCTAGGGAGATTAGAGTATCGGTCGA | 1.02
GTGGGAGAAAGCTTTGGACTTTGGGCTGTGGCCTAGGGAGATTAGAGTATCGGTCGA | 6.47
CACAGACCTGCCTCTCTCTCATGTCTGTACGCCTAGGGAGATTAGAGTATCGGTCGA | 0.832
